High-throughput results: PubChem BioAssay, National Center for Advancing Translational Sciences (NCATS)
TDP1 block: qHTS Assay for Inhibitors of Tyrosyl-DNA Phosphodiesterase (TDP1); Tyrosyl-DNA phosphodiesterase 1 (Homo sapiens), Q9NUW8; Potency, µM (series often up to 130 µM), usual class: inhibitors; recombinant TDP1, AlphaScreen DNA substrate cleavage; actives 0.28% (n = 350,000); AID 485290, 2010; note: nearly all actives have a fitted effect of over 40% in size
Target sequence (Q9NUW8 whole entry, looked up): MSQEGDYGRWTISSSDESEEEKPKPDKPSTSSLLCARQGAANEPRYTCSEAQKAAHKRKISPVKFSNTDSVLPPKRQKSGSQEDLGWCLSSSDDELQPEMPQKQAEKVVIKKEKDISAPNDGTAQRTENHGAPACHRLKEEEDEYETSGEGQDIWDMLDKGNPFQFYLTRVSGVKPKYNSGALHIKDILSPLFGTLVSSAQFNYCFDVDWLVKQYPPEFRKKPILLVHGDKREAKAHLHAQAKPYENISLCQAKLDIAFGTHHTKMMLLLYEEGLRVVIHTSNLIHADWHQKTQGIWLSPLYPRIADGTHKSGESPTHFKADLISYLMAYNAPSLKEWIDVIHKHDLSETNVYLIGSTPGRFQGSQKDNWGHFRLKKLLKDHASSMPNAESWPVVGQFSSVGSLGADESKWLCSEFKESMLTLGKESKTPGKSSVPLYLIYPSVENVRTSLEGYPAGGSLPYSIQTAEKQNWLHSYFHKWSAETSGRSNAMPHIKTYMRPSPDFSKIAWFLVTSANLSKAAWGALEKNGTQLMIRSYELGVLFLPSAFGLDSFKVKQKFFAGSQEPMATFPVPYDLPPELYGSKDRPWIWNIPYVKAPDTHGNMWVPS
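Tdp1 1 nM final; 15 min RT w/ cpd; substrate 15 nM, 5 min; beads 10 ug/ml, 10 min; AlphaScreen read. Neg ctrl: no enzyme.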
ELG1 repair inh: qHTS screen for small molecules that inhibit ELG1-dependent DNA repair in human embryonic kidney (HEK293T) cells expressing luciferase-tagged ELG1; AID 504467, 2011; actives 2.3% (n = 330,000); Potency, µM (doses to about 46.1 µM), actives largely listed as inhibitors; HEK293T ELG1-luciferase reporter, luminescence, 16 h; DNA damage induced by 5-fluorouridine; note: nearly all actives have a fitted effect of over 55% in size
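HEK293T cells expressing luciferase-tagged ELG1 (2,000/well) received 5-Fluorouridine plus compound or DMSO for 16 hr at 37 °C. Luciferase was read by ONE-Glo luminescence after 30 min at room temperature.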
TDP1 cell noCPT: qHTS for Inhibitors of human tyrosyl-DNA phosphodiesterase 1 (TDP1): qHTS in cells in absence of CPT | DT40 Tdp1-/- hTDP1 cells, no CPT, ATP luminescence, 48 h | Potency, µM (series often up to 46.2 µM), usual class: inhibitors | actives 15% (n = 420,000) | AID 686978, 2013; note: nearly all actives have a fitted effect of over 55% in size
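Chicken DT40 Tdp1-/- cells complemented with human TDP1, screened without camptothecin (DMSO vehicle only), 400 cells/well. Compounds pin-transferred, cells incubated at 37 °C for at least 48 hr. Growth read as ATP-dependent luminescence (CellTiter-Glo, 30 min at RT).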
DT40 TDP1 CPT: qHTS for Inhibitors of human tyrosyl-DNA phosphodiesterase 1 (TDP1): qHTS in cells in presence of CPT | chicken DT40 Tdp1-/-;hTDP1 cells + 20 nM CPT, ATP luminescence, 48 h | Potency, µM (doses to about 46.2 µM), most hits filed as inhibitors | actives 12% (n = 420,000); note: nearly all actives have a fitted effect of over 55% in size
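Chicken DT40 Tdp1-/- cells stably complemented with human TDP1 were seeded at 400 cells/well in medium containing 20 nM camptothecin, exposed to pin-transferred compounds, and grown at 37 °C for at least 48 hr. Viability was read as ATP luminescence.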
IL-1B inflam inh: qHTS for Inhibitors of Inflammasome Signaling: IL-1-beta AlphaLISA Primary Screen; THP-1 LPS/ATP IL-1B secretion, AlphaLISA, 16 h; active compounds read low; activity change, % at 57.5 µM; actives 4.7% (n = 360,000); AID 743279, 2014; in the data active = activity change below about -50%; inconclusive = mostly about -30% to -49%
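THP-1 cells pretreated 1 hr with compounds (up to 57.5 uM final), then stimulated with LPS (250 ng/mL final) plus ATP (1.25 mM final); secreted IL-1B measured by AlphaLISA after 16 hr, decreased signal indicating inhibition.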
Giardia killer: Small Molecules that selectively kill Giardia lamblia: qHTS. Giardia lamblia trophozoite viability. activity change, % at 7.66 µM, hits read low. actives 0.15% (n = 340,000); in the data active = activity change below about -80%; inconclusive = between about -30% and that limit;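 note: parasites exposed to compound for two days anaerobically before the ATP read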
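Trophozoite viability was measured as ATP-dependent luminescence, read 15-30 min after reagent addition. Before that, parasites at 100 cells/well were exposed to compounds for 48 h, anaerobically, at 37 deg C.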
Hits are given with their value; . = inactive; ? = inconclusive; / = no result given; [ ] = another dose, or the depositor's remark. Only some compounds are listed: those with a hit (about 19% of all), similar ones and a draw of the others. Unless noted, calls come from the whole dose curve; as a rule, active = well fitted curve in the direction sought with a large enough effect; inconclusive = small, poorly fitted or top-dose-only effect, or another doubt; inactive = no such curve, though single readings can be large; an effect the other way counts as inactive or inconclusive.

SMILES	TDP1 block	ELG1 repair inh	TDP1 cell noCPT	DT40 TDP1 CPT	IL-1B inflam inh	Giardia killer
CCN(CC)CCCNC(=O)C1CCN(C(=O)c2cc3sccc3n2Cc2ccc(F)cc2)CC1	.	.	.	.	.	.
N/C(Cc1ccc([N+](=O)[O-])cc1)=N\OC(=O)c1ccc([N+](=O)[O-])cc1	.	.	?	?	?	.
Cc1cc(C(=O)NCCCN(C)C)c2ccccc2n1	.	.	.	.	.	.
COC(=O)c1ccc(Nc2nc(-c3ccccc3Cl)nc3ccccc23)cc1	.[12.3 µM]	/	16.4µM	?	/	/
Cc1ccc(NC(=S)N(CCN(C)C)C(C)c2ccco2)cc1C (stereo not given)	.	.	?	18.4µM	.	.
C#Cc1cccc(Nc2nc(NC(C)C)nc3ccsc23)c1	/	/	21µM	?	.	/
COc1c(N2CCN(C(=S)NCc3ccccc3)C(C)C2)c(F)cc2c(=O)c(C(=O)O)cn(C3CC3)c12 (stereo not given)	?	.	23.1µM	?	.	.
COc1ccc(Cl)cc1NC(=O)c1ccccc1C	.	?	.	.	.	.
O=C(Nc1ccc2oc(Cc3ccc(Cl)cc3)nc2c1)c1cccnc1	.	?	?	?	-67	.
Cc1cccc(-c2nnc(SCC(=O)N3c4ccccc4CCc4ccccc43)n2C)c1	.	.	23µM	?	-56	.
COc1ccc(/C=C2\SC(=S)N(CCC(=O)NCCc3ccc(O)cc3)C2=O)cc1	.	.	16.4µM	?	.	.
COCC(=O)Nc1nc(-c2ccc([N+](=O)[O-])cc2)cs1	.	.	?	.	.	.
COc1ccc(CCC(C)NCc2ccc(Cl)c(Cl)c2)cc1 (stereo not given)	.	.	.	.	.	.
COc1ccc(C(C(=O)NCC2CCCO2)N(Cc2cccs2)C(=O)c2snc(C(N)=O)c2N)cc1 (stereo not given)	/	?	10µM	16µM	.	.
Cc1ccc(NC(=O)c2cc(S(=O)(=O)NCCC3=CCCCC3)ccc2F)cc1	.	.	?	?	-65	.
CC(C)C[C@H]1CN([C@@H](Cc2ccccc2)CN2CCC[C@H]2CN2C(=O)C(=O)NC[C@@H]2Cc2ccccc2)C(=O)C(=O)N1CCc1ccccc1	/	/	?	?	.	/
CCOC(=O)Nc1ccc2c(c1)N(CCCN(C)C)c1ccccc1CC2	/	?	?	23µM	.	.
CC(=O)Nc1ccc2nc(SCC(=O)NCCOc3ccccc3)sc2c1	.	.	14.6µM	14.6µM	.	.
CC(=O)Nc1ccc(C(=O)OCC(=O)NCc2ccccc2)cc1	.	.	21µM	?	.	.
COc1ccc(NC(=S)Nc2ncccc2C)c(OC)c1	.	?	?	.	-78	.
C/C(=N/NC(=O)CSCc1ccc(Cl)cc1)c1cccc(NC(=O)c2ccccc2)c1	.	?	.	.	.	.
O=C(Nc1ccccc1)c1ccc(-c2ccc(Br)cc2)o1	.	?	?	?	.	.
CCOc1cc(/C=N/O)ccc1OCc1ccc([N+](=O)[O-])cc1	.	.	.	?	.	.
CC1(C)CC(=O)C2=C(C1)NC(SCC(=O)Nc1ccccc1)=C(C#N)C2c1ccco1 (stereo not given)	.	?	?	?	?	.
O=C(O)c1cc(N2N=C(C(F)(F)F)/C(=C/C=C/c3ccco3)C2=O)ccc1Cl	.	.	18µM	?	.	.
SMILES	TDP1 block	ELG1 repair inh	TDP1 cell noCPT	DT40 TDP1 CPT	IL-1B inflam inh	Giardia killer
COc1ccc([C@@H]2CC=C(C(=O)O)[C@H](c3ccc(Cl)cc3)N2S(=O)(=O)c2ccc(Cl)cc2)cc1	.	.	.	?	.	.
COc1ccccc1NC(=O)C1CCCN(c2nnc(C)c3c(C)n(-c4ccccc4)nc23)C1 (stereo not given)	.	/	8.2µM	16.4µM	/	/
O=c1[nH]c(C2CCN(S(=O)(=O)c3ccccc3C(F)(F)F)CC2)nc2c1nnn2Cc1ccccc1	/	?	?	?	-51	.
CCOC(=O)c1cc2c(=O)n3cccc(C)c3nc2n(Cc2ccco2)c1=NC(=O)c1ccc(C)cc1	/	/	.	.	.	.
CCN(CC)S(=O)(=O)c1cccc(C(=O)Nc2cc(C)nn2-c2ccccc2)c1	.	23µM	?	.	.	.
COc1ccc(Cl)cc1S(=O)(=O)N1CCN(C(=O)c2cc(-c3ccc(Br)cc3)n[nH]2)CC1	.	/	9.2µM	12µM	/	/
O=C(/C=C/c1ccccc1)c1ccc(O)cc1O	.	/	16µM	?	/	/
Cc1noc(C)c1NC(=O)N(C)C[C@@H]1OCc2cnnn2CCCC(=O)N([C@@H](C)CO)C[C@@H]1C	/	/	.	.	.	/
O=C(NCc1ccccc1)c1ccc2c(c1)N(Cc1ccccc1F)C(=O)c1ccccc1S2=O (stereo not given)	.	/	?	?	/	/
O=S(=O)(Nc1ccc2c(c1)oc1ccccc12)N1CCCC1	.	.	?	.	.	.
CCCCNC(=O)[C@H]1C[C@H]1[C@@H](O)[C@H](CO)NC(=O)[C@H](COCc1ccccc1)NC(=O)OC(C)(C)C	/	.	.	.	.	.
COc1ccc(OC)c(NC(=O)CSc2ccc(-c3ccco3)nn2)c1	.	.	?	?	.	.
COCCCn1c(C(=O)Nc2ccc3c(c2)OCO3)cc2c(=O)n3cccc(C)c3nc21	/	/	11.6µM	?	.	/
O=C1C(=O)N(CCS(=O)(=O)c2ccccc2)c2ccc(F)cc21	.	.	?	21µM	.	.
CCOC(=O)c1c(S(=O)(=O)N2CCCC(C)C2)c(C)n(C)c1C (stereo not given)	.	.	.	?	.	.
CC(C)Oc1cccc(NC(=O)C2(C)CCN2C(=O)C(C)C)c1 (stereo not given)	/	/	.	.	.	/
O=C(NCCc1cccs1)C12CN(Cc3ccccc3)CC1C(c1cccc([N+](=O)[O-])c1)=NO2 (stereo not given)	.	?	?	.	.	.
COc1ccc(N2CCN(C(=O)c3ccc(F)cc3)CC2)c([N+](=O)[O-])c1	.	?	21µM	.	.	.
O=C1CCCC2=C1C1(CCSC1)N=C(Nc1nc3ccccc3o1)N2 (stereo not given)	.	/	/	/	/	/
COc1ccccc1CNC(=O)COc1cccc(-n2cnnn2)c1	.	.	.	.	.	.
COc1ccc(CN(C)C(=O)C23CC4CC(CC(Cl)(C4)C2)C3)c(OC)c1OC	.	26µM	21µM	23µM	?	.
